# According to the supplement of paper PMC4962491:
# Structures can show the parent of a compound that is named as a salt. ± gives the standard deviation of the averaged measurements. Whole data set: some 1,600 compounds, median “mitochondrial oxygen consumption rate normalised to cell number, Z score over the library” near 0.065, cut for the lowest 2% near -2.2. For the sample, the lowest values were picked, then their nearest neighbours and some compounds at random.
# Tested on: FaDu
# Test: mitochondrial oxygen consumption rate normalised to cell number, Z score over the library; higher = higher oxygen consumption (negative = OCR reduction)
# Conditions: treatment time 24 h; assay medium: 5 mM galactose, 5 mM pyruvate, 4 mM glutamine; 10 µM
# Method: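 Primary screen: FaDu cells were incubated 24 h with Pharmakon 1600 / TDI oncology set compounds at 2 or 10 uM. Mitochondrial-specific OCR (basal minus 2 uM antimycin A) was measured on a Seahorse XF96 in assay medium with 5 mM galactose, 5 mM pyruvate and 4 mM glutamine, then corrected for Hoechst cell number and expressed as a Z score […]. Compounds that cut cell number by >66% were excluded. Two repeats.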
row,SMILES,mitochondrial oxygen consumption rate normalised
1,CCCCCC(C)N (stereo unspecified),-0.846 ± 0.93
2,CC#CCn1c(N2CCC[C@@H](N)C2)nc2c1c(=O)n(Cc1nc(C)c3ccccc3n1)c(=O)n2C,0.0591 ± 0.1
3,CCCCC(=O)O[C@H]1CC[C@H]2[C@@H]3CCc4cc(O)ccc4[C@H]3CC[C@]12C,-0.519 ± 0.44
4,CCCCC(CC)CN=C(N)N=C(N)NCCCCCCNC(N)=NC(N)=NCC(CC)CCCC (stereo unspecified),-4.17 ± 0.22
5,CCCCC(CC)COC(=O)CC(C(=O)OCC(CC)CCCC)S(=O)(=O)O (stereo unspecified),0.149 ± 0.34
6,CC(=O)Nc1ccc(OC(=O)c2ccccc2O)cc1,-0.337 ± 0.25
7,CC(CCc1ccc(O)cc1)NCC(O)c1ccc(O)cc1 (stereo unspecified),0.0984 ± 0.26
8,CNNCc1ccc(C(=O)NC(C)C)cc1,0.342 ± 0.2
9,CNNCc1ccc(C(=O)NC(C)C)cc1 [Procarbazine HCl],0.127 ± 0.26
10,C[C@H]1C[C@H]2[C@@H]3CCC4=CC(=O)C=C[C@]4(C)[C@@]3(F)[C@@H](O)C[C@]2(C)[C@@]1(O)C(=O)COP(=O)(O)O,-0.398 ± 0.27
11,CS(=O)(=O)OCCCCOS(C)(=O)=O,0.716 ± 1.1
12,CS(=O)(=O)OCCCCOS(C)(=O)=O [Busulfan],0.391 ± 1.2
13,O=C(Nc1ccc([N+](=O)[O-])cc1Cl)c1cc(Cl)ccc1O,-5.97 ± 0.27
14,NC(=O)c1ccc([N+](=O)[O-])cc1Cl,0.965 ± 0.77
15,O=C(O)COCCN1CCN([C@H](c2ccccc2)c2ccc(Cl)cc2)CC1,-0.965 ± 0.4
16,COc1ccc2nc3cc(Cl)ccc3c(Nc3cc(CN4CCCC4)c(O)c(CN4CCCC4)c3)c2n1,-0.0207 ± 0.29
17,COc1cc2c(N3CCN(C(=O)Nc4ccc(OC(C)C)cc4)CC3)ncnc2cc1OCCCN1CCCCC1,0.241 ± 0.61
18,COc1ccc(OC)c(C(O)CNC(=O)CN)c1 (stereo unspecified),0.934 ± 0.11
19,C[n+]1ccccc1/C=N/O,0.788 ± 0.1
20,Cc1ncc(C[n+]2csc(CCO)c2C)c(N)n1,1.53 ± 0.67
21,CC1(O)CCC(C(C)(C)O)CC1 (stereo unspecified),0.228 ± 0.62
22,CO[C@@]12[C@H](COC(N)=O)C3=C(C(=O)C(C)=C(N)C3=O)N1C[C@@H]1N[C@@H]12,-2.77 ± 0.14
23,O=C(O)CCC(=O)OC[C@@H](NC(=O)C(Cl)Cl)[C@H](O)c1ccc([N+](=O)[O-])cc1,-1.19 ± 0.7
24,CC1CC(OC(=O)C(O)c2ccccc2)CC(C)(C)C1 (stereo unspecified),0.62 ± 0.34
25,C[C@@H](c1ncncc1F)[C@](O)(Cn1cncn1)c1ccc(F)cc1F,-0.0277 ± 0.47
26,Cc1cc(N)c2ccccc2[n+]1CCCCCCCCCC[n+]1c(C)cc(N)c2ccccc21,-2.58 ± 0.47

row,SMILES,mitochondrial oxygen consumption rate normalised
1,O=C1NS(=O)(=O)c2ccccc21,0.156 ± 0.036
2,COC(=O)C(N)CS (stereo unspecified),0.244 ± 0.32
3,CC(=O)CC(c1ccc([N+](=O)[O-])cc1)c1c(O)c2ccccc2oc1=O (stereo unspecified),0.325 ± 0.51
4,CCOc1cc(NC(C)=O)ccc1C(=O)OC,-0.0275 ± 0.23
5,CO[C@H](C(=O)[C@@H](O)[C@@H](C)O)[C@@H]1Cc2cc3cc(O[C@H]4C[C@@H](O[C@@H]5C[C@@H](O)[C@H](O)[C@@H](C)O5)[C@H](O)[C@@H](C)O4)c(C)c(O)c3c(O)c2C(=O)[C@H]1O[C@H]1C[C@@H](O[C@@H]2C[C@@H](O)[C@@H](O[C@@H]3C[C@](C)(O)[C@H](O)[C@@H](C)O3)[C@@H](C)O2)[C@H](O)[C@@H](C)O1,-3.768 ± 0.0062
6,CC1CC2C3CCC4=CC(=O)C=CC4(C)C3(F)C(O)CC2(C)C1C(=O)CO (stereo unspecified),0.242 ± 0.014
7,CC(C)CCCC(C)NC(C)C (stereo unspecified),0.505 ± 0.85
8,CNC(=O)c1c(I)c(NC(C)=O)c(I)c(C(=O)O)c1I,-0.0805 ± 0.4
9,CN1CCCN=C1/C=C/c1cccc(O)c1,0.441 ± 0.03
10,CCOc1ccc(S(=O)(=O)O)c2cccnc12,0.206 ± 0.45
11,CC(C)(C)CC(C)(C)c1cc(Cc2cc(C(C)(C)CC(C)(C)C)cc(-n3nc4ccccc4n3)c2O)c(O)c(-n2nc3ccccc3n2)c1,0.425 ± 0.54
12,O=C1c2ccccc2C(=O)C1c1ccccc1,-1.52 ± 0.92
13,NC[C@H]1O[C@H](O[C@H]2[C@H](O[C@@H]3O[C@H](CO)[C@@H](O)[C@H]3O)[C@@H](O)[C@H](N)C[C@@H]2N)[C@H](N)[C@@H](O)[C@@H]1O,0.994 ± 0.3
14,CCCCC(CC)COC(=O)C=Cc1ccc(OC)cc1 (stereo unspecified),0.103 ± 0.58
15,CC(COc1ccccc1)NC(C)C(O)c1ccc(O)cc1 (stereo unspecified),0.554 ± 0.81
16,CC(NCCc1ccc(O)cc1)C(O)c1ccc(O)cc1 (stereo unspecified),-0.342 ± 0.3
17,CCCCCCCCNC(C)C(O)c1ccc(SC(C)C)cc1 (stereo unspecified),-3.24 ± 0.087
18,CCCCC(CC)COC(=O)c1ccccc1O (stereo unspecified),0.409 ± 0.072
19,C=CCOC(Cn1ccnc1)c1ccc(Cl)cc1Cl (stereo unspecified),-0.834 ± 0.055
20,Clc1ccc(COC(Cn2ccnc2)c2ccc(Cl)cc2Cl)cc1 (stereo unspecified),-2.19 ± 0.39
21,Clc1ccc(COC(Cn2ccnc2)c2ccc(Cl)cc2Cl)c(Cl)c1 (stereo unspecified),-0.399 ± 0.35
22,NC(=O)[C@@H]1CCCN1C(=O)[C@H](Cc1c[nH]cn1)NC(=O)[C@@H]1CCC(=O)N1,-1.1 ± 0.47
23,CC(C)CC(N)=O,0.337 ± 0.48
24,O=C([O-])/C=C/C(=O)[O-].[Fe+2],-0.129 ± 0.31
25,CC(=O)Oc1cccc(O)c1,0.689 ± 0.62
26,CC(O)C(=O)O.N (stereo unspecified),0.0377 ± 0.64

row,SMILES,mitochondrial oxygen consumption rate normalised
1,Nc1ncn([C@@H]2O[C@H](CO)[C@@H](O)[C@H]2O)c(=O)n1 [Azacitidine],0.38 ± 0.39
2,Nc1ncn([C@H]2C[C@H](O)[C@@H](CO)O2)c(=O)n1 [Decitabine],0.0464 ± 0.58
3,Nc1ccn([C@@H]2O[C@H](CO)[C@@H](O)[C@@H]2O)c(=O)n1,0.901 ± 0.043
4,Nc1ncn([C@@H]2O[C@H](CO)[C@@H](O)[C@H]2O)c(=O)n1,-2.25 ± 0.072
5,Nc1ccn([C@@H]2O[C@H](CO)[C@@H](O)[C@@H]2O)c(=O)n1 [Cytarabine;  Ara-C],1.36 ± 0.84
6,Nc1nc2[nH]cnc2c(=S)[nH]1,-2.58 ± 0.18
7,Nc1nc2[nH]cnc2c(=S)[nH]1 [Thioguanine],0.0465 ± 0.27
8,S=c1[nH]cnc2nc[nH]c12,-1.7 ± 0.17
9,CN1CCN(c2cc3c(cc2F)c(=O)c(C(=O)O)cn3-c2ccc(F)cc2)CC1,-0.0696 ± 0.52
10,CCCCCCCCCCCCCCCCOP(=O)([O-])OCC[N+](C)(C)C,-1.18 ± 0.45
11,CCC(=O)NCC[C@@H]1CCc2ccc3c(c21)CCO3,-0.125 ± 0.067
12,CCN(CC)CCNC(=O)c1c(C)[nH]c(/C=C2\C(=O)Nc3ccc(F)cc32)c1C [Sunitinib Malate],-0.335 ± 0.17
13,CCCCCCCCCCOc1cc2c(O)c(C(=O)OCC)cnc2cc1OCC,-0.591 ± 0.88
14,Cc1cc2nc3ccc(N(C)C)cc3[s+]c2cc1N,-0.959 ± 0.51
15,CN(C)CCC=C1c2ccccc2COc2ccccc21,0.0965 ± 0.76
16,CC(=O)Oc1cc(C(C)C)c(OCCN(C)C)cc1C,-0.219 ± 0.18
17,O=C1CC[C@@H](C(=O)O)N1,0.186 ± 1.2
18,O=C1[C@H](CC[C@H](O)c2ccc(F)cc2)[C@@H](c2ccc(O)cc2)N1c1ccc(F)cc1,-0.13 ± 0.35
19,COc1ccc2cc3[n+](cc2c1OC)CCc1cc2c(cc1-3)OCO2,-5.87 ± 0.012
20,COc1ccc2c(c1OC)C(=O)O[C@@H]2[C@H]1c2c(cc3c(c2OC)OCO3)CCN1C,0.129 ± 0.48
21,CC[C@H]1OC(=O)[C@H](C)C(=O)[C@H](C)[C@@H](O[C@@H]2O[C@H](C)C[C@H](N(C)C)[C@H]2O)[C@](C)(OC)C[C@@H](C)C(=O)[C@H](C)[C@H]2N(CCCCn3cnc(-c4cccnc4)c3)C(=O)O[C@]12C,-0.0307 ± 0.49
22,NC(=O)NS(=O)(=O)c1ccc(N)cc1,0.826 ± 1.4
23,Cc1cc(-c2ccc(/N=N/c3ccc4c(S(=O)(=O)O)cc(S(=O)(=O)O)c(N)c4c3O)c(C)c2)ccc1/N=N/c1ccc2c(S(=O)(=O)O)cc(S(=O)(=O)O)c(N)c2c1O,1.24 ± 1
24,Cc1cc(=O)oc2cc(O)ccc12,0.758 ± 0.23
